# Measurements published in the supplement of paper PMC9135407.
# Where “and” joins values, the source holds several entries; their conditions need not be identical. Identical values can stand only once. Counter-ions that a name gives are not always drawn. Among all 5,800 compounds or so, about 620 (11%) showed activity. Only a selection was taken, and actives are over-represented in it overall. Unmarked numbers belong to inactive results.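 How the source made its calls: active = score above a cut-off or among the top three wells of a plate; in these data no inactive exceeds 0.85.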
# Test system: primary human hepatic stellate cells (donor 1)
# Test: scaled lipid accumulation score (0 = DMSO-like, 1 = nortriptyline-like); higher = stronger HSC inactivation (lipid re-accumulation), active = hit call of the paper
# Settings: 48 h
# [1] = library stock concentration: 10 mM
# [2] = library stock concentration: 3.33 mM
# [3] = library stock concentration: 1 mM
# [4] = library stock concentration: 400 uM
# [5] = library stock concentration: 2 mM
compound,measurement,setting,value
CC1(C)S[C@@H]2[C@H](N3C(=O)[C@@H](c4ccccc4)NC3(C)C)C(=O)N2[C@H]1C(=O)O [Hetacillin potassium],scaled lipid accumulation score,library stock concentration: 4.7 mM,0.007
same,scaled lipid accumulation score,[1],≤ 0
CC(C)(C)CC(C)(C)c1ccc(O)c(Cc2ccc(Cl)cc2Cl)c1 [Clofoctol],scaled lipid accumulation score,[1],≤ -0.027
CC(=O)O[C@]1(C(C)=O)CC[C@H]2[C@@H]3C=C(C)C4=CC(=O)CC[C@]4(C)[C@H]3CC[C@@]21C [Megestrol Acetate],scaled lipid accumulation score,[2],≤ 0
same,scaled lipid accumulation score,[1],≤ 0
CC(=O)O[C@]1(C(C)=O)CC[C@H]2[C@@H]3C=C(Cl)C4=CC(=O)CC[C@]4(C)[C@H]3CC[C@@]21C [Chlormadinone acetate],scaled lipid accumulation score,library stock concentration: 4.5 mM,0.064
same,scaled lipid accumulation score,library stock concentration: 4.9 mM,0.08
CC(=O)O[C@]1(C(C)=O)CC[C@H]2[C@@H]3C=C(C)C4=CC(=O)CC[C@]4(C)[C@H]3CC[C@@]21C [Megestrol acetate],scaled lipid accumulation score,,≤ 0
same,scaled lipid accumulation score,library stock concentration: 5.2 mM,≤ 0 and 0.036
same,scaled lipid accumulation score,[1],≤ 0
CC(=O)O[C@]1(C(C)=O)CC[C@H]2[C@@H]3C=C(C)C4=CC(=O)CC[C@]4(C)[C@H]3CC[C@@]21C,scaled lipid accumulation score,[1],≤ 0
CC(=O)O[C@]1(C(C)=O)CCC2C3C=C(Cl)C4=CC(=O)CC[C@]4(C)C3CC[C@@]21C (some centres not stated) [Chlormadinone acetate],scaled lipid accumulation score,[1],0.968 (active)
"CC(C)n1cnc2c(NCc3ccccc3O)nc(NCCCO)nc21 [Cdk Inhibitor, p35]",scaled lipid accumulation score,[2],≤ 0
N[C@@H](Cc1cc(I)c(Oc2cc(I)c(O)c(I)c2)c(I)c1)C(=O)O [Levothyroxine],scaled lipid accumulation score,library stock concentration: 2.6 mM,≤ 0
N[C@@H](Cc1cc(I)c(Oc2cc(I)c(O)c(I)c2)c(I)c1)C(=O)O,scaled lipid accumulation score,[1],≤ 0
N[C@@H](Cc1cc(I)c(Oc2cc(I)c(O)c(I)c2)c(I)c1)C(=O)O [L-Thyroxine],scaled lipid accumulation score,[2],≤ 0
same,scaled lipid accumulation score,[1],≤ 0
c1ccc(C(OC2CCN(CCCc3nn[nH]n3)CC2)c2ccccc2)cc1,scaled lipid accumulation score,[3],≤ 0
O=C1c2ccc(O)c(O)c2C(=O)c2c(O)ccc(O)c21 [Quinalizarin],scaled lipid accumulation score,[1],≤ 0
CCCCCCCCCCCCCCCCCC(=O)NCCO [Stearoyl Ethanolamide],scaled lipid accumulation score,[3],≤ 0
CC(C)OC(=O)CCC/C=C\C[C@@H]1[C@@H](/C=C/[C@H](O)C2Cc3ccccc3C2)[C@@H](F)C[C@@H]1O [AL 8810 isopropyl ester],scaled lipid accumulation score,[3],≤ 0
CN[C@@H]1C[C@H]2O[C@@](C)([C@@H]1OC)n1c3ccccc3c3c4c(c5c6ccccc6n2c5c31)C(=O)N[C@H]4O,scaled lipid accumulation score,[2],1.21 (active)
CCCCCCOC(=O)[C@]1(O)C[C@@H]2O[C@@]1(C)n1c3ccccc3c3c4c(c5c6ccccc6n2c5c31)C(=O)NC4,scaled lipid accumulation score,library stock concentration: 900 uM,0.034
same,scaled lipid accumulation score,[2],≤ 0
Cc1ncc(COP(=O)([O-])[O-])c(CN(CCN(CC(=O)O)Cc2c(COP(=O)([O-])O)cnc(C)c2O)CC(=O)O)c1O.[Mn].[Na+].[Na+].[Na+],scaled lipid accumulation score,[1],0.072
CC(C)CCCCCCC/C=C\C(=O)O [cis-.DELTA.2-11-methyl-Dodecenoic Acid],scaled lipid accumulation score,[3],0.068
CCOc1ccc(Nc2nc(-c3c(C)nc4ccccn34)cs2)cc1,scaled lipid accumulation score,[1],0.446
CCCCC[C@H](O)/C=C/[C@H]1[C@H](O)CC(=O)[C@@H]1CC(=O)CCCCC(=O)O [6-keto Prostaglandin E1],scaled lipid accumulation score,[3],≤ 0
O=C(NC1CC1)c1cccc(-c2ccc3c(NC(=O)C4CC4)n[nH]c3c2)c1,scaled lipid accumulation score,library stock concentration: 80 uM,≤ 0
same,scaled lipid accumulation score,[4],≤ 0
same,scaled lipid accumulation score,[5],≤ 0
same,scaled lipid accumulation score,[1],≤ 0
C[C@H](Nc1ncnc2nc[nH]c12)c1cc2cccc(Cl)c2c(=O)n1-c1ccccc1,scaled lipid accumulation score,[2],≤ 0
same,scaled lipid accumulation score,[1],≤ -0.001
CCN(CC)Cc1ccc2cc(COC(=O)Nc3ccc(C(=O)NO)cc3)ccc2c1.Cl.O [Givinostat (ITF2357)],scaled lipid accumulation score,[2],0.903 (active)
same,scaled lipid accumulation score,[1],0.897 (active)
CCN(CC)CCNC(=O)c1ccc(NC(C)=O)cc1 [Acecainide hydrochloride],scaled lipid accumulation score,library stock concentration: 6.4 mM,≤ 0
CCN(CC)CCNC(=O)c1ccc(NC(C)=O)cc1 [N-Acetylprocainamide hydrochloride],scaled lipid accumulation score,[1],≤ 0
CCCCN(Cc1ccc(C(=O)NO)cc1)C(=O)Nc1ccccc1 [Nexturastat A],scaled lipid accumulation score,[2],≤ -0.009
same,scaled lipid accumulation score,[1],0.176
COc1ccc(S(=O)(=O)N2c3ccc(Cl)cc3[C@](O)(c3ccccc3Cl)[C@@H]2C(=O)N2CCC[C@H]2C(N)=O)cc1OC,scaled lipid accumulation score,[1],0.02
O=C(O)c1cc(=O)c2cccc(O)c2[nH]1 [Xanthurenic acid],scaled lipid accumulation score,[1],≤ 0
O=C(Nc1cc2cc[nH]c2cn1)c1ccccc1,scaled lipid accumulation score,[2],≤ -0.009
same,scaled lipid accumulation score,[1],≤ 0
Cc1ccc(C(=O)Nc2ccc(CN3CCN(C)CC3)c(C(F)(F)F)c2)cc1C#Cc1cnc2cccnn12,scaled lipid accumulation score,[4],0.949 (active)
same,scaled lipid accumulation score,[5],1.1 (active)
same,scaled lipid accumulation score,[1],1.14 (active)
